{"source": "PubChem BioAssay (EPA / NIEHS)", "key": {"[1]": {"target": "Peroxisome proliferator-activated receptor gamma (Homo sapiens) (UniProt P37231)", "sequence (P37231 whole entry, looked up, the tested form may be a part)": "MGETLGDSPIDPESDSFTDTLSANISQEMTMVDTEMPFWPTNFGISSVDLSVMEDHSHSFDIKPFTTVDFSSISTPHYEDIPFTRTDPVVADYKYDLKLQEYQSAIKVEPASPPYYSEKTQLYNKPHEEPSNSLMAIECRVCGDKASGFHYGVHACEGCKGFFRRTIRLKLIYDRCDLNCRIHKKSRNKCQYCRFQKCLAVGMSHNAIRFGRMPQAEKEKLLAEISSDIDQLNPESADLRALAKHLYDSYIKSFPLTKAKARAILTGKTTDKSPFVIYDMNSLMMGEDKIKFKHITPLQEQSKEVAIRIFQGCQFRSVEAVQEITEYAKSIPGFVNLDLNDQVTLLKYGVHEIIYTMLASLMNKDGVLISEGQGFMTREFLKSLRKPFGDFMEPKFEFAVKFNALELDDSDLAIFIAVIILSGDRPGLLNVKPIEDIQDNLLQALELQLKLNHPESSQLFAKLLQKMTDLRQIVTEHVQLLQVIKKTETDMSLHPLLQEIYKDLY", "assay": "OT_PPARg_PPARgSRC1_0480: Odyssey Thera (OT) 8-hour Protein-Complementation Assay for Peroxisome Proliferator-activated Receptor Gamma / SRC-1 Co-activator (AID 2283387)", "in_short": "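HEK293T transiently transfected with PPARg and SRC-1 fused to Venus YFP fragments, compounds 8 h at 37C. Fixed, Draq5-stained cells imaged; nuclear/cytoplasmic 488 nm fluorescence ratio over at least 350 cells per image; gain fitted versus DMSO.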"}, "[2]": {"target": "Peroxisome proliferator-activated receptor gamma (Homo sapiens) (UniProt P37231)", "assay": "OT_PPARg_PPARgSRC1_1440: Odyssey Thera (OT) 24-hour Protein-Complementation Assay for Peroxisome Proliferator-activated Receptor Gamma/ SRC-1 Co-activator (AID 2283388)", "in_short": "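Readout: nuclear-to-cytoplasmic 488 nm fluorescence ratio, ≥350 cells per image, 8 images per well, after 24 h compound exposure of HEK293T expressing PPARg/SRC-1 split-YFP fusions. Activity fitted in positive direction against DMSO.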"}, "[3]": {"assay": "CEETOX_H295R_OHPREG: CeeTox H295R High-throughput Steroidogenesis Assay for OH-Pregnenolone (OHPREG) (AID 2283434; active = hit-call score of the fitted dose curve at least 0.9, where 1 is the maximum; inactive = score below 0.9)", "settings": "actives raise or lower the signal", "in_short": "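H295R cells pre-stimulated 48 h with 10 uM forskolin, then exposed 48 h to chemical in 0.1% DMSO. 17alpha-hydroxypregnenolone in medium quantified by MTBE extraction and HPLC-MS/MS; bidirectional fit versus DMSO, viability checked by MTT.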"}, "[4]": {"assay": "CEETOX_H295R_OHPROG: CeeTox H295R High-throughput Steroidogenesis Assay for OH-Progesterone (OHPROG) (AID 2283435; active = hit-call score of the fitted dose curve at least 0.9, where 1 is the maximum; inactive = score below 0.9;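 as to AC50: 17alpha-hydroxyprogesterone secreted into medium measured by HPLC-MS/MS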)", "settings": "actives raise or lower the signal", "in_short": "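H295R, 10 uM forskolin prestim 48 h; cmpd in 0.1% DMSO 48 h; medium MTBE-extracted, HPLC-MS/MS for OH-progesterone; 7-pt std curve; bidirectional fit vs DMSO; MTT viability, chemicals diluted until viability >/=70%.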"}, "[5]": {"assay": "CEETOX_H295R_11DCORT: CeeTox H295R High-throughput Steroidogenesis Assay for 11-Deoxycortisol (11DCORT) (AID 2283432; active = hit-call score of the fitted dose curve at least 0.9, where 1 is the maximum; inactive = score below 0.9)", "settings": "actives raise or lower the signal", "in_short": "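H295R cells prestimulated 48 h with 10 uM forskolin, then exposed 48 h to chemical in 0.1% DMSO. 11-Deoxycortisol in medium quantified by HPLC-MS/MS after MTBE extraction; bidirectional fit versus DMSO. MTT viability read in same wells.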"}, "[6]": {"assay": "CEETOX_H295R_ANDR: CeeTox H295R High-throughput Steroidogenesis Assay for Androstenedione (ANDR) (AID 2283436; active = hit-call score of the fitted dose curve at least 0.9, where 1 is the maximum; inactive = score below 0.9)", "settings": "actives raise or lower the signal", "in_short": "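H295R cells, following OECD 456 with minor changes, exposed to chemicals for 48 h. Androstenedione in the medium was quantified by HPLC-MS/MS after MTBE extraction. Fitting was bidirectional versus DMSO; chemicals were diluted until MTT viability was ≥70%.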"}, "[7]": {"assay": "CEETOX_H295R_CORTIC: CeeTox H295R High-throughput Steroidogenesis Assay for Corticosterone (CORTIC) (AID 2283437; active = hit-call score of the fitted dose curve at least 0.9, where 1 is the maximum; inactive = score below 0.9;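 also: corticosterone secreted into medium quantified by mass spectrometry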)", "settings": "actives raise or lower the signal", "in_short": "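H295R adrenal cells prestimulated 48 hours with 10 uM forskolin, then exposed 48 hours to chemical in 0.1% DMSO. Corticosterone in medium measured by HPLC-MS/MS after MTBE extraction; MTT viability in the same wells; bidirectional fit versus DMSO.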"}, "[8]": {"assay": "CEETOX_H295R_CORTISOL: CeeTox H295R High-throughput Steroidogenesis Assay for Cortisol (AID 2283438; active = hit-call score of the fitted dose curve at least 0.9, where 1 is the maximum; inactive = score below 0.9)", "settings": "actives raise or lower the signal", "in_short": "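Forskolin 10 uM 48 h prestim → test cmpd in DMSO (0.1% final) 48 h → medium MTBE-extracted → LC-MS/MS cortisol vs 7-pt std curve. Gain/loss of signal fitted vs DMSO. MTT viability in same wells.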"}, "[9]": {"assay": "CEETOX_H295R_DOC: CeeTox H295R High-throughput Steroidogenesis Assay for DOC (AID 2283439; active = hit-call score of the fitted dose curve at least 0.9, where 1 is the maximum; inactive = score below 0.9)", "settings": "actives raise or lower the signal", "in_short": "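Readout: 11-deoxycorticosterone in culture medium by reverse-phase C18 HPLC with ESI+ tandem MS after MTBE extraction. Cells: H295R, forskolin-primed (10 uM, 48 h), chemical-treated 48 h; DMSO 0.1% final. Activity fitted bidirectionally versus DMSO.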"}, "[10]": {"assay": "CEETOX_H295R_ESTRADIOL: CeeTox H295R High-throughput Steroidogenesis Assay for Estradiol (AID 2283440; active = hit-call score of the fitted dose curve at least 0.9, where 1 is the maximum; inactive = score below 0.9;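 also: estradiol secreted into medium quantified by LC-MS/MS after dansyl derivatisation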)", "settings": "actives raise or lower the signal", "in_short": "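H295R, 48 h forskolin (10 uM) prestim → 48 h compound, 0.1% DMSO final. Estradiol in medium: MTBE extraction, dansyl chloride derivatization, LC-MS/MS. Fit bidirectional vs DMSO baseline; MTT viability in same wells.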"}}, "note": "Records with an inconclusive call do not appear. Active and inactive are the calls of the source. The calls were made as follows, unless noted: active = hit-call score of the fitted dose curve at least 0.9, where 1 is the maximum; inconclusive = response in the unintended direction; inactive = score below 0.9.", "data": [{"compound": "CCc1occc(=O)c1O", "values": [{"measurement": "outcome", "setting": "[1]", "result": "inactive"}, {"measurement": "outcome", "setting": "[2]", "result": "inactive"}]}, {"compound": "O=S(=O)(O)c1ccc(N=Nc2c(O)ccc3ccccc23)cc1", "values": [{"measurement": "outcome", "setting": "[1]", "result": "inactive"}, {"measurement": "outcome", "setting": "[2]", "result": "inactive"}]}, {"compound": "CC(C)(C)C1CCC(=O)CC1", "values": [{"measurement": "outcome", "setting": "[1]", "result": "inactive"}, {"measurement": "outcome", "setting": "[2]", "result": "inactive"}]}, {"compound": "CCOC(=O)c1ccccc1C", "values": [{"measurement": "outcome", "setting": "[1]", "result": "inactive"}, {"measurement": "outcome", "setting": "[2]", "result": "inactive"}]}, {"compound": "CCCCCCO", "values": [{"measurement": "outcome", "setting": "[1]", "result": "inactive"}, {"measurement": "outcome", "setting": "[2]", "result": "inactive"}]}, {"compound": "CC(C)c1cc(C(C)C)cc(C(C)C)c1", "values": [{"measurement": "outcome", "setting": "[1]", "result": "inactive"}, {"measurement": "outcome", "setting": "[2]", "result": "inactive"}]}, {"compound": "CCCCCC(=O)OCC", "values": [{"measurement": "outcome", "setting": "[1]", "result": "inactive"}, {"measurement": "outcome", "setting": "[2]", "result": "inactive"}]}, {"compound": "CC(C)=CCCC(C)=CC#N", "values": [{"measurement": "outcome", "setting": "[1]", "result": "inactive"}, {"measurement": "outcome", "setting": "[2]", "result": "inactive"}]}, {"compound": "CC(=O)/C=C/C1C(C)=CCCC1(C)C", "note": "(stereo not given)", "values": [{"measurement": "outcome", "setting": "[1]", "result": "inactive"}, {"measurement": "outcome", "setting": "[2]", "result": "inactive"}]}, {"compound": "CCCCCCC=O", "values": [{"measurement": "outcome", "setting": "[1]", "result": "inactive"}, {"measurement": "outcome", "setting": "[2]", "result": "inactive"}]}, {"compound": "C=CCOC(=O)c1ccc(C(=O)OCC=C)c(C(=O)OCC=C)c1", "values": [{"measurement": "outcome", "setting": "[1]", "result": "inactive"}, {"measurement": "outcome", "setting": "[2]", "result": "inactive"}]}, {"compound": "Cc1cc(C)n(CO)n1", "values": [{"measurement": "outcome", "setting": "[1]", "result": "inactive"}, {"measurement": "outcome", "setting": "[2]", "result": "inactive"}]}, {"compound": "CCCCC(=O)O", "values": [{"measurement": "outcome", "setting": "[1]", "result": "inactive"}, {"measurement": "outcome", "setting": "[2]", "result": "inactive"}]}, {"compound": "CCCCCCOC(=O)CCCCC(=O)OCCCCCC", "values": [{"measurement": "outcome", "setting": "[1]", "result": "inactive"}, {"measurement": "outcome", "setting": "[2]", "result": "inactive"}]}, {"compound": "CCCCCCCCCC(C)=O", "values": [{"measurement": "outcome", "setting": "[1]", "result": "inactive"}, {"measurement": "outcome", "setting": "[2]", "result": "inactive"}]}, {"compound": "CCc1cccc(C)c1N", "values": [{"measurement": "outcome", "setting": "[1]", "result": "inactive"}, {"measurement": "outcome", "setting": "[2]", "result": "inactive"}]}, {"compound": "Oc1ccc(-c2ccccc2)c(Cl)c1", "values": [{"measurement": "outcome", "setting": "[1]", "result": "inactive"}, {"measurement": "outcome", "setting": "[2]", "result": "inactive"}]}, {"compound": "CC1=NN(c2ccc(S(=O)(=O)O)cc2)C(=O)C1N=Nc1ccccc1", "note": "(stereo not given)", "values": [{"measurement": "outcome", "setting": "[1]", "result": "inactive"}, {"measurement": "outcome", "setting": "[2]", "result": "inactive"}]}, {"compound": "CCCCCCCCC(CO)CCCCCC", "note": "(stereo not given)", "values": [{"measurement": "outcome", "setting": "[1]", "result": "inactive"}, {"measurement": "outcome", "setting": "[2]", "result": "inactive"}]}, {"compound": "Oc1ccccc1Cc1ccccc1O", "values": [{"measurement": "outcome", "setting": "[1]", "result": "inactive"}, {"measurement": "outcome", "setting": "[2]", "result": "inactive"}]}, {"compound": "CCCC(CC)c1ccccc1", "note": "(stereo not given)", "values": [{"measurement": "outcome", "setting": "[1]", "result": "inactive"}, {"measurement": "outcome", "setting": "[2]", "result": "inactive"}]}, {"compound": "Fc1ccc(Br)cc1", "values": [{"measurement": "outcome", "setting": "[1]", "result": "inactive"}, {"measurement": "outcome", "setting": "[2]", "result": "inactive"}]}, {"compound": "O=C(Oc1ccccc1)c1ccccc1O", "values": [{"measurement": "outcome", "setting": "[1]", "result": "inactive"}, {"measurement": "outcome", "setting": "[2]", "result": "inactive"}]}, {"compound": "C/C=C/C=C/CCCCCCCO", "values": [{"measurement": "outcome", "setting": "[1]", "result": "inactive"}, {"measurement": "outcome", "setting": "[2]", "result": "inactive"}]}, {"compound": "CCCCCCOc1ccc(N)cc1", "values": [{"measurement": "outcome", "setting": "[1]", "result": "inactive"}, {"measurement": "outcome", "setting": "[2]", "result": "inactive"}]}, {"compound": "CCCCNS(=O)(=O)c1ccc(C)cc1", "values": [{"measurement": "outcome", "setting": "[1]", "result": "inactive"}, {"measurement": "outcome", "setting": "[2]", "result": "inactive"}]}, {"compound": "CN(C)Cc1cc(CN(C)C)c(O)c(CN(C)C)c1", "values": [{"measurement": "outcome", "setting": "[1]", "result": "inactive"}, {"measurement": "outcome", "setting": "[2]", "result": "inactive"}]}, {"compound": "O=C(Nc1ccccc1)c1cc(Cl)ccc1O", "values": [{"measurement": "outcome", "setting": "[1]", "result": "inactive"}, {"measurement": "outcome", "setting": "[2]", "result": "inactive"}]}, {"compound": "CCCCc1ccc(Cl)cc1", "values": [{"measurement": "outcome", "setting": "[1]", "result": "inactive"}, {"measurement": "outcome", "setting": "[2]", "result": "inactive"}]}, {"compound": "CCCCC(C=O)CC", "note": "(stereo not given)", "values": [{"measurement": "outcome", "setting": "[1]", "result": "inactive"}, {"measurement": "outcome", "setting": "[2]", "result": "inactive"}]}, {"compound": "Cc1ccc([N+](=O)[O-])cc1N", "values": [{"measurement": "outcome", "setting": "[1]", "result": "inactive"}, {"measurement": "outcome", "setting": "[2]", "result": "inactive"}, {"measurement": "outcome", "setting": "[3]", "result": "inactive"}, {"measurement": "AC50", "setting": "[4]", "result": "18.8 µM (active)"}]}, {"compound": "O=c1c(O)c(-c2ccc(O)cc2O)oc2cc(O)cc(O)c12", "values": [{"measurement": "outcome", "setting": "[1]", "result": "inactive"}, {"measurement": "outcome", "setting": "[2]", "result": "inactive"}]}, {"compound": "CCCCCCCCCCCCc1ccc(O)cc1", "values": [{"measurement": "outcome", "setting": "[2]", "result": "inactive"}]}, {"compound": "C=CC(=O)OCCCCCCOC(=O)C=C", "values": [{"measurement": "outcome", "setting": "[5]", "result": "inactive"}, {"measurement": "outcome", "setting": "[3]", "result": "inactive"}, {"measurement": "outcome", "setting": "[4]", "result": "inactive"}, {"measurement": "outcome", "setting": "[6]", "result": "inactive"}, {"measurement": "outcome", "setting": "[7]", "result": "inactive"}, {"measurement": "outcome", "setting": "[8]", "result": "inactive"}, {"measurement": "outcome", "setting": "[9]", "result": "inactive"}, {"measurement": "outcome", "setting": "[10]", "result": "inactive"}]}]}
